Legend:
[1] = biological target: T1, Ephrin type-B receptor 2 (Homo sapiens) (UniProt P29323); conditions: at 1 µM
T1 sequence (whole entry): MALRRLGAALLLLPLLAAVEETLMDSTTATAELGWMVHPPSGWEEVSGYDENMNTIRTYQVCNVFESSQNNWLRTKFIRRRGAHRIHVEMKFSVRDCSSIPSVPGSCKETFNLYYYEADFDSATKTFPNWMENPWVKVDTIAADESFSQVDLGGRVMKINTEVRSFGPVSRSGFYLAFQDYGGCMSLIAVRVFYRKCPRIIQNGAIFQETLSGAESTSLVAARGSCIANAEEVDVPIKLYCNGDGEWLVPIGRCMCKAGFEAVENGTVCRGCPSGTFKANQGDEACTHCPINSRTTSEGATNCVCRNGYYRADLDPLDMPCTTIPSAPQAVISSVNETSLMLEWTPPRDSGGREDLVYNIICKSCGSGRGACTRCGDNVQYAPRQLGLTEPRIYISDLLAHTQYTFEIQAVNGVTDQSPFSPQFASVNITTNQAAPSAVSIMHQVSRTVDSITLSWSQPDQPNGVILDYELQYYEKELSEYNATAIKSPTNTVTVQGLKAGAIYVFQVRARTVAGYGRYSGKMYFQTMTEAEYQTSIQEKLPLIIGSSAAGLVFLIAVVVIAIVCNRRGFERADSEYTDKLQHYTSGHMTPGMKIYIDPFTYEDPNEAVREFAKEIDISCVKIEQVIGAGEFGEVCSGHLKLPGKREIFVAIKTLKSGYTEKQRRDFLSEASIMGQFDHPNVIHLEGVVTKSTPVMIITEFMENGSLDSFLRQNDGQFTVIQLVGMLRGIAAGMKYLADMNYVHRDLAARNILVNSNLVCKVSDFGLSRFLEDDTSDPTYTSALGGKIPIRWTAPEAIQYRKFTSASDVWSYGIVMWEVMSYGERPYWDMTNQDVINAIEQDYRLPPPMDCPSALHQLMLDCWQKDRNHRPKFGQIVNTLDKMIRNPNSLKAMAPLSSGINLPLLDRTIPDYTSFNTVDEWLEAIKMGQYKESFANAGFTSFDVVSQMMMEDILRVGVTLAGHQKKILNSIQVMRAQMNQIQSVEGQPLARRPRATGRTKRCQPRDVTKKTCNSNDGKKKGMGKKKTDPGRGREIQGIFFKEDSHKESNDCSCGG

[2] = biological target: T2, Ephrin type-B receptor 3 (Homo sapiens) (UniProt P54753); conditions: at 0.1 µM
T2 sequence (whole entry): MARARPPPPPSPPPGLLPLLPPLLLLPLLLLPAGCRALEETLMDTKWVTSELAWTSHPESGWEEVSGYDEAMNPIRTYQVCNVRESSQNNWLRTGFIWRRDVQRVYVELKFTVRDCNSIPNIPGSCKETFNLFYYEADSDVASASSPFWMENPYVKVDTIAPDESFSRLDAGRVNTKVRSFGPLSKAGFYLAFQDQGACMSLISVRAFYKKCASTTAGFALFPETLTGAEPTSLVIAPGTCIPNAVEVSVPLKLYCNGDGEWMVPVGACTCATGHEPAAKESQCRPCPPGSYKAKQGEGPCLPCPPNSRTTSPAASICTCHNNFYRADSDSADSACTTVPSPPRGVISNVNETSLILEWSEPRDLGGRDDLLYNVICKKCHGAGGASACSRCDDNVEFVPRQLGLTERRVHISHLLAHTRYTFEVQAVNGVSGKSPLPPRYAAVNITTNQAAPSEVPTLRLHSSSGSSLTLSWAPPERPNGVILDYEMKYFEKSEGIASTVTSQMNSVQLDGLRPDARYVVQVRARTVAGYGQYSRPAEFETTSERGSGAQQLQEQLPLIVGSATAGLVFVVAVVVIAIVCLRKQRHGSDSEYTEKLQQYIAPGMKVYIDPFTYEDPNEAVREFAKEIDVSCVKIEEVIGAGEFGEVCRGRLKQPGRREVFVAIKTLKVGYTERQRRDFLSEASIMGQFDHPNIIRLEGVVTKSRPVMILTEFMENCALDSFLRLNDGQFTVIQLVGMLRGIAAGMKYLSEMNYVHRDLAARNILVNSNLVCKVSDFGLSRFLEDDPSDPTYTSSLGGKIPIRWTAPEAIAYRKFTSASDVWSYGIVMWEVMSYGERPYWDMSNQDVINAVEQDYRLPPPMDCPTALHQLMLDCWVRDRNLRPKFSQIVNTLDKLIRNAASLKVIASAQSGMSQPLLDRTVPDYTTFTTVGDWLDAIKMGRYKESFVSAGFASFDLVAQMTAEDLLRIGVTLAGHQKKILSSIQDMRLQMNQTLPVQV

[3] = biological target: T2, Ephrin type-B receptor 3 (Homo sapiens); conditions: at 1 µM
[4] = biological target: T3, Ephrin type-B receptor 4 (Homo sapiens) (UniProt P54760); conditions: at 0.1 µM
T3 sequence (whole entry): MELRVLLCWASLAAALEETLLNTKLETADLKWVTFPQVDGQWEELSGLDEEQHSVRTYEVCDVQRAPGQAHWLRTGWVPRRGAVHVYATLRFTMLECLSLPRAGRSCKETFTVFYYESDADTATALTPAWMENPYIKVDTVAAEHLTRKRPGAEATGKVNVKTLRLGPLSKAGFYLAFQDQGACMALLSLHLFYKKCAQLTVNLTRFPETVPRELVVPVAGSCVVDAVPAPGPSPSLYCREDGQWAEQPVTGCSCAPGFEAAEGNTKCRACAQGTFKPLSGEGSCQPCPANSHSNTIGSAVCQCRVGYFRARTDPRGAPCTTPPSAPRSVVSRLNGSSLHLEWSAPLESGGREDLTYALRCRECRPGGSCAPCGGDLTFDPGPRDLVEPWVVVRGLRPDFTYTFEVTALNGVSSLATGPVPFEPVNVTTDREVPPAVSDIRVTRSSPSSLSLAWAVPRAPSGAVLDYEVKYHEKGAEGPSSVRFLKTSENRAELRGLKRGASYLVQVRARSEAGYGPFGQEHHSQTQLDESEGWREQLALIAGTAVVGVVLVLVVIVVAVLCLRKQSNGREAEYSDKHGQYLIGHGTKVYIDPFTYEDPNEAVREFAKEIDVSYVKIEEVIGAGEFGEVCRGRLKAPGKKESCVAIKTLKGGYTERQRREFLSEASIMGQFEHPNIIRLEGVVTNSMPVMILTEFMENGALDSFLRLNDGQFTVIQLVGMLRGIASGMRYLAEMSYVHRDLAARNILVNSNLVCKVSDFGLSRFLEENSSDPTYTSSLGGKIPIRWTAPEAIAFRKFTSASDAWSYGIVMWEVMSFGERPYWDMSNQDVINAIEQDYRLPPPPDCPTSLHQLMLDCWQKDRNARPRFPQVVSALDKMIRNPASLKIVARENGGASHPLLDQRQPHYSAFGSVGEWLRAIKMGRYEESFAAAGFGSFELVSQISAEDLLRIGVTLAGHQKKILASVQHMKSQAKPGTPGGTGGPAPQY

[5] = biological target: T3, Ephrin type-B receptor 4 (Homo sapiens); conditions: at 1 µM
[6] = biological target: Receptor tyrosine-protein kinase erbB-2 (Homo sapiens) (UniProt P04626); conditions: at 0.1 µM
[7] = biological target: Receptor tyrosine-protein kinase erbB-2 (Homo sapiens) (UniProt P04626); conditions: at 1 µM
[8] = biological target: Receptor tyrosine-protein kinase erbB-4 (Homo sapiens) (UniProt Q15303); conditions: at 0.1 µM
[9] = biological target: Receptor tyrosine-protein kinase erbB-4 (Homo sapiens) (UniProt Q15303); conditions: at 1 µM
[10] = biological target: Tyrosine-protein kinase Fer (Homo sapiens) (UniProt P16591); conditions: at 0.1 µM
[11] = biological target: Tyrosine-protein kinase Fer (Homo sapiens) (UniProt P16591); conditions: at 1 µM
[12] = biological target: Tyrosine-protein kinase Fes/Fps (Homo sapiens) (UniProt P07332); conditions: at 0.1 µM
[13] = biological target: Tyrosine-protein kinase Fes/Fps (Homo sapiens) (UniProt P07332); conditions: at 1 µM
[14] = biological target: Fibroblast growth factor receptor 1 (Homo sapiens) (UniProt P11362); conditions: at 0.1 µM
[15] = biological target: Fibroblast growth factor receptor 1 (Homo sapiens) (UniProt P11362); conditions: at 1 µM
[16] = biological target: Fibroblast growth factor receptor 2 (Homo sapiens) (UniProt P21802); conditions: at 0.1 µM
[17] = biological target: Fibroblast growth factor receptor 2 (Homo sapiens) (UniProt P21802); conditions: at 1 µM
[18] = biological target: Fibroblast growth factor receptor 3 (Homo sapiens) (UniProt P22607); conditions: at 0.1 µM
[19] = biological target: Fibroblast growth factor receptor 3 (Homo sapiens) (UniProt P22607); conditions: at 1 µM
[20] = biological target: Fibroblast growth factor receptor 4 (Homo sapiens) (UniProt P22455); conditions: at 0.1 µM;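 further: values are mean percent inhibition of FGFR4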
Fibroblast growth factor receptor 4 (Homo sapiens), sequence (P22455 22-802 limits assumed): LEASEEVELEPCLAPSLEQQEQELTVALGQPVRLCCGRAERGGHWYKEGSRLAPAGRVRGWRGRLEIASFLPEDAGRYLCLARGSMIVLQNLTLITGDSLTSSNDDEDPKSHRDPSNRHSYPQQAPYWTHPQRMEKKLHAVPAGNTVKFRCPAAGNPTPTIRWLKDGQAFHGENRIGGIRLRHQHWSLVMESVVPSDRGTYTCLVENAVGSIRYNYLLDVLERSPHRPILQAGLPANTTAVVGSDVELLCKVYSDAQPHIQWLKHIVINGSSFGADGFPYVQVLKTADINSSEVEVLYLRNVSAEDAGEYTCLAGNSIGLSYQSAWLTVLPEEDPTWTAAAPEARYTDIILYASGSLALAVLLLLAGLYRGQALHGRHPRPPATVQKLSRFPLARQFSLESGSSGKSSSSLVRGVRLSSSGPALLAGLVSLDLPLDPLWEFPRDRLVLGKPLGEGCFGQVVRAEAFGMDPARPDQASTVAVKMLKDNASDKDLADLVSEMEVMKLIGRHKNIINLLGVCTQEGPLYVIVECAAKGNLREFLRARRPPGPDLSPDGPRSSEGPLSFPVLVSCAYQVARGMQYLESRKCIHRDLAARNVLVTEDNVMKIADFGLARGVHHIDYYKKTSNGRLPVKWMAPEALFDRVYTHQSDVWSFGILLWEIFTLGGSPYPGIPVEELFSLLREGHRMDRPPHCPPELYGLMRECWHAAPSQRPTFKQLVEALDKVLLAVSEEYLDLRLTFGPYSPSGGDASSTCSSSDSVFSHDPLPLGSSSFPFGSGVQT

Fibroblast growth factor receptor 3 (Homo sapiens), sequence (P22607 23-806 limits assumed): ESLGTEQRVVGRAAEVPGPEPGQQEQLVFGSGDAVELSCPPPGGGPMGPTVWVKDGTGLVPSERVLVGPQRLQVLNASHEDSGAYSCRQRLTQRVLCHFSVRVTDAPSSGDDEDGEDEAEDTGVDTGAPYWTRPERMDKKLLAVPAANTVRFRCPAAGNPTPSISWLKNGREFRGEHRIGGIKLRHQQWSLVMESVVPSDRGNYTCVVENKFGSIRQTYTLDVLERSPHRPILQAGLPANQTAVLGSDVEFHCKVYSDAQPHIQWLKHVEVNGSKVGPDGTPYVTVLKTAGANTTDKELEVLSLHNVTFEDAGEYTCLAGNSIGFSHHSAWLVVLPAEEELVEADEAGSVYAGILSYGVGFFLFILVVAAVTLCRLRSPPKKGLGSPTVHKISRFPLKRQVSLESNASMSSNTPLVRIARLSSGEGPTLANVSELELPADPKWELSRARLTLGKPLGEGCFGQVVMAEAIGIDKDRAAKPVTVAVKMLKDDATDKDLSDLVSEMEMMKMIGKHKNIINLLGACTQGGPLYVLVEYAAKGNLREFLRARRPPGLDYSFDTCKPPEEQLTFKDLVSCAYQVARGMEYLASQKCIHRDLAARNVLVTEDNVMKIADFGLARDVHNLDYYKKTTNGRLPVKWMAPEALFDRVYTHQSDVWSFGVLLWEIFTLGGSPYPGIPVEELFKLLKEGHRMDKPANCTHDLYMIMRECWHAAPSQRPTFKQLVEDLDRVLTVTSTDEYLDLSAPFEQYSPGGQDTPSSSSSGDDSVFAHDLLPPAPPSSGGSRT
Fibroblast growth factor receptor 2 (Homo sapiens), sequence (P21802 22-821 limits assumed): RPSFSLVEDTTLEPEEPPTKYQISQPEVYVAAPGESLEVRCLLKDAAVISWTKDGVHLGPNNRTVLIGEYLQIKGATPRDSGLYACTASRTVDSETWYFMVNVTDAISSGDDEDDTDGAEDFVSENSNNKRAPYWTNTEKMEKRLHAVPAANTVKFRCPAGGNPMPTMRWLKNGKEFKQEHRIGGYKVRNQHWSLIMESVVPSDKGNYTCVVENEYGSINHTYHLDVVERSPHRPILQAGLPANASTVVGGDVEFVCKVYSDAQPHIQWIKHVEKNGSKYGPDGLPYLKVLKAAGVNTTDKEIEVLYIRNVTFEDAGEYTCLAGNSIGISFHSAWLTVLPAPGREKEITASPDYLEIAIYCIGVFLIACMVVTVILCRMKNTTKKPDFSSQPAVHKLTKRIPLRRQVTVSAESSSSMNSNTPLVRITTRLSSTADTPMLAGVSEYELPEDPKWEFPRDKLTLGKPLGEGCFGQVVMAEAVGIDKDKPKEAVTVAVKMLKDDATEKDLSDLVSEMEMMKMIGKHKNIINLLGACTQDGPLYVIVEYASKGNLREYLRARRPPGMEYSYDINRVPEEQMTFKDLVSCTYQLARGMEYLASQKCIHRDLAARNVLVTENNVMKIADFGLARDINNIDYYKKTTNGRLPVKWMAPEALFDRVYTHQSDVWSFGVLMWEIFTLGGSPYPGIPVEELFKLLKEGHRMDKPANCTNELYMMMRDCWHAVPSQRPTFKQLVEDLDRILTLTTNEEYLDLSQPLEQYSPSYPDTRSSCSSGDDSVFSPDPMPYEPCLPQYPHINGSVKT
Tyrosine-protein kinase Fer (Homo sapiens), sequence (P16591 whole entry, looked up): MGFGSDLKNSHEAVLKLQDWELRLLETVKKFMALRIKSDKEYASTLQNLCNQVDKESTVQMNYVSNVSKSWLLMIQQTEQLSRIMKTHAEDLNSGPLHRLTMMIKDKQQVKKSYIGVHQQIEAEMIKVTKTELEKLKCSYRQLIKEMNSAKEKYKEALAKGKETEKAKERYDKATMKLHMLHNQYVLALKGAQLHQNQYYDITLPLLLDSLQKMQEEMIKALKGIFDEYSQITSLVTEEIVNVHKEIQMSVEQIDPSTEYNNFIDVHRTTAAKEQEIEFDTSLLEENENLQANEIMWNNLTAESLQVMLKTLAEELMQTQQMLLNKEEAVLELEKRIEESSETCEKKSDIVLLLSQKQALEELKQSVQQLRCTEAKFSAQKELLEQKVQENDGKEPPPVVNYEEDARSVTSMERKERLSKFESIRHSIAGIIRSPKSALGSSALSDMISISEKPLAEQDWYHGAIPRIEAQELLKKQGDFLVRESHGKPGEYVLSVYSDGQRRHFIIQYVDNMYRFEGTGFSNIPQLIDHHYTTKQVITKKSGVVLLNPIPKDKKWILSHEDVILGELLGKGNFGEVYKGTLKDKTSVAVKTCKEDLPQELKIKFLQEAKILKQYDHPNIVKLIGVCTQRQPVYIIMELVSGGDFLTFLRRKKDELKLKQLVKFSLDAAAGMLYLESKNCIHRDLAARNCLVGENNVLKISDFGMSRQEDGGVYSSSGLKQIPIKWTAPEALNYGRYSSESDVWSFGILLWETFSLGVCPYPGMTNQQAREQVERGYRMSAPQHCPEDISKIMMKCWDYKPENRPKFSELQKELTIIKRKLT
Receptor tyrosine-protein kinase erbB-4 (Homo sapiens), sequence (Q15303 whole entry): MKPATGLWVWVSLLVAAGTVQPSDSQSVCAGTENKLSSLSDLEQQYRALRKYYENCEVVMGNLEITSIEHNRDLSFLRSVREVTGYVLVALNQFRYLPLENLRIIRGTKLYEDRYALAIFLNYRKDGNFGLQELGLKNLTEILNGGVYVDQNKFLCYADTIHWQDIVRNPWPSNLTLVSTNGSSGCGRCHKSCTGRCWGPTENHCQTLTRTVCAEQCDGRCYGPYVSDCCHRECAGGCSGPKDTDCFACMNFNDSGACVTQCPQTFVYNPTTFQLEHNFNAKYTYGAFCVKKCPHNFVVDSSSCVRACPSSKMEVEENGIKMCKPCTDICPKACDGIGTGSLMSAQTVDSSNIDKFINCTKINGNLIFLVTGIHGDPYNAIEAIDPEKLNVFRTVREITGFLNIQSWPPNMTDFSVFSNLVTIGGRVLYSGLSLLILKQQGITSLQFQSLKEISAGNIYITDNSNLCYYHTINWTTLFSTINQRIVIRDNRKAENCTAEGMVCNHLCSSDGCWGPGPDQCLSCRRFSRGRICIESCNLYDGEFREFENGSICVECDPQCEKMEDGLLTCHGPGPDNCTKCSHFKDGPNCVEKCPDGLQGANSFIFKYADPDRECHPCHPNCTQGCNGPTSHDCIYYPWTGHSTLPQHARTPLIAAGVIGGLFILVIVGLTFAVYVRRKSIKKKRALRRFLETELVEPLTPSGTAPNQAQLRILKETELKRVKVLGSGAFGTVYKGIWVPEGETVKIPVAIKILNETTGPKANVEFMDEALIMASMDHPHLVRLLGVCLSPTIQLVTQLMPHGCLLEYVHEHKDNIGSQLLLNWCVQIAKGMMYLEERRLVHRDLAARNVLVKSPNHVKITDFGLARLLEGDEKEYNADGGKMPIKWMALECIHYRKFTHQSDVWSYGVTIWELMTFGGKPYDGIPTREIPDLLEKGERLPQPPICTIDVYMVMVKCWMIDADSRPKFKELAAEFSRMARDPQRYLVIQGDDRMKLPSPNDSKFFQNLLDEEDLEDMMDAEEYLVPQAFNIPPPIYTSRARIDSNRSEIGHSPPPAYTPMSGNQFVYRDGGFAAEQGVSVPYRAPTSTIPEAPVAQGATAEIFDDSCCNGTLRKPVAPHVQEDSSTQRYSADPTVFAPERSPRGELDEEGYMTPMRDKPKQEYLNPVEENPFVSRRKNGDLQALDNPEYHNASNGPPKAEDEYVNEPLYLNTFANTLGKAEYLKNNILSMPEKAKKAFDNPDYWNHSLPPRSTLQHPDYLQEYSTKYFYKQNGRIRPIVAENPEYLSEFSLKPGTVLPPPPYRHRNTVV

Structure (SMILES)	inhibition [1]	inhibition [2]	inhibition [3]	inhibition [4]	inhibition [5]	inhibition [6]	inhibition [7]	inhibition [8]	inhibition [9]	inhibition [10]	inhibition [11]	inhibition [12]	inhibition [13]	inhibition [14]	inhibition [15]	inhibition [16]	inhibition [17]	inhibition [18]	inhibition [19]	inhibition [20]
FC(F)(F)c1cccc(-c2nn3ncccc3c2-c2ccnc(Nc3ccc4c(c3)OCCO4)n2)c1	18.1%	5.94%	3%	2.8%	21.3%	1.37%	11.4%	48.3%	81.5%	0.32%	10.8%	1.96%	3.62%	2.8%	5.15%	1.92%	9.05%	4.74%	7.93%	0.03%
NC(=O)c1sc(-n2cnc3ccc(C(F)(F)F)cc32)cc1OCc1ccccc1Br	7.8%	7.23%	4.9%	-1.54%	0.48%	1.83%	1.49%	6.27%	10.9%	2.63%	2.2%	1.79%	2.43%	4.99%	5.11%	4.53%	4.28%	5.08%	3.54%	4.08%
Cc1ccc2c(-c3ccnc(Nc4ccccc4)n3)c(-c3ccc(F)cc3)nn2n1	70.6%	6.49%	11.4%	12.9%	56.9%	3.68%	32.3%	67.3%	88.7%	0.47%	8.06%	2.61%	5.64%	9.59%	10.9%	7.81%	13%	6.27%	8.54%	1.19%
O=S(=O)(CCNCc1ccc(-c2ccc3ncnc(Nc4ccc(OCc5cccc(F)c5)c(Cl)c4)c3c2)o1)c1ccccc1	13%	4.95%	4.03%	0.96%	2.99%	43.9%	60.5%	36.4%	89%	3.86%	4.93%	4.42%	4.26%	3.65%	8.42%	7.23%	11.6%	7.36%	6.93%	-5.68%
COc1ccc(CNC(=O)c2ccc(-c3cc(-c4nnc(C)o4)ccc3C)cc2)cc1	10.6%	-0.7%	0.39%	1.69%	-0.88%	3.57%	10.7%	2.27%	7.19%	2.8%	4.77%	1.89%	2.09%	3.05%	2.33%	3.51%	5.88%	2.91%	5.29%	3.34%
NS(=O)(=O)c1ccc(Nc2ncc(-c3ccccc3)o2)cc1	7.75%	4.17%	3.33%	2.27%	1.72%	2.57%	2.77%	8.79%	10.5%	2.73%	4.95%	2.8%	4.88%	6.58%	8.69%	7.74%	16.1%	7.08%	11.2%	2.06%
Clc1ccc(-c2nn3ncccc3c2-c2ccnc(Nc3ccccc3)n2)cc1	55.4%	4.87%	5.92%	6.02%	37.2%	-4.83%	6.14%	27.9%	69.5%	1.86%	4.34%	0.87%	1.62%	-0.82%	7.85%	0.58%	10.3%	4.85%	6%	1.52%
CCCN(CCS(C)(=O)=O)Cc1ccc(-c2ccc3ncnc(Nc4ccc(OCc5cccc(F)c5)c(Cl)c4)c3c2)o1	5.21%	4.42%	2.17%	3.87%	1.36%	19.1%	82.1%	76.3%	79.2%	2.14%	5.25%	1.38%	1.43%	3.02%	2.95%	-0.3%	2.2%	3.56%	2.41%	1.61%
CCc1nn2ncccc2c1-c1ccnc(NC2CC2)n1	5.11%	2.18%	3.88%	1.21%	3.43%	3.58%	5.82%	3.42%	8.22%	0.5%	4.48%	1.57%	2.04%	1.58%	7.38%	8.21%	10.7%	6.71%	11%	4.64%
CC1=C(C(=O)Nc2cc(Cl)c3[nH]ncc3c2)C(c2ccc(C(F)(F)F)cc2)CC(=O)N1 (stereo not given)	6.01%	5.62%	2.94%	-1.21%	0.29%	2.74%	1.78%	11.9%	31.2%	4.27%	3.32%	2.07%	2.33%	-0.25%	2.9%	3.38%	3.56%	9.2%	3.77%	2.42%
COc1ccc(-c2oc3ncnc(N)c3c2-c2ccc(NC(=O)Nc3cc(C(F)(F)F)ccc3F)cc2)cc1	89.9%	92.7%	99.7%	83.7%	96.6%	4.07%	8.56%	12.8%	14.6%	8.1%	64.5%	3.91%	17.1%	10.1%	66%	31.2%	75.9%	10%	63.8%	5.68%
N#Cc1c(NC(=O)c2ccc(F)cc2)sc2c1CCCC2	5.96%	2.46%	3.74%	-0.69%	0.04%	-0.32%	-0.51%	5.37%	7.46%	0.75%	0.95%	0.56%	1.22%	1.48%	2.08%	1.6%	3.48%	1.58%	2.77%	0.23%
[O-][S+]1CCN(Cc2ccc(-c3ccc4ncnc(Nc5ccc(OCc6cccc(F)c6)c(Cl)c5)c4c3)o2)CC1	7.63%	3.69%	7.49%	2.75%	4.27%	78.4%	79.9%	88.9%	91.3%	2.55%	4.93%	5%	4.91%	3.95%	9.17%	7.74%	9.73%	8.06%	7.32%	5.9%

— ChEMBL document CHEMBL1961873, “Compounds: GSK PKIS; Assays: Nanosyn kinase panel” (2012)
